Among the data in PubChem BioAssay (EPA / NIEHS) are outcome and AC50 values, retold here.

A short description of test [1]: ATG_CRE_CIS: Attagene CIS-FACTORIAL HepG2 Assay for human cAMP Responsive Element (CRE) binding protein 3 (AID 2282926). As to conditions: HepG2 CRE cis-reporter, Attagene multiplexed mRNA; actives raise or lower the signal. Put shortly: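 Transfected HepG2 were treated for 24 hours, then RNA was extracted and reporter cDNA amplified with sequence-specific primers. Labelled fragments were separated by capillary electrophoresis, and the CRE signal was fitted bidirectionally with DMSO as baseline.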

Test [2] deals with CCAAT/enhancer-binding protein beta (Homo sapiens) (UniProt P17676). Briefly: ATG_C_EBP_CIS: Attagene CIS-FACTORIAL HepG2 Assay for human CCAAT/Enhancer Binding Protein (C/EBP) beta (AID 2282927). The note with it: HepG2 Attagene cis-factorial transcription factor reporter; actives raise or lower the signal. Put shortly: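 Changes in reporter mRNA, rather than exogenous chimeric receptor activity, reflect native C/EBP signalling in transfected HepG2 cells dosed for 24 h; transcripts are detected by RT-PCR and capillary electrophoresis.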
Chain of CCAAT/enhancer-binding protein beta (Homo sapiens) (P17676 whole entry, looked up): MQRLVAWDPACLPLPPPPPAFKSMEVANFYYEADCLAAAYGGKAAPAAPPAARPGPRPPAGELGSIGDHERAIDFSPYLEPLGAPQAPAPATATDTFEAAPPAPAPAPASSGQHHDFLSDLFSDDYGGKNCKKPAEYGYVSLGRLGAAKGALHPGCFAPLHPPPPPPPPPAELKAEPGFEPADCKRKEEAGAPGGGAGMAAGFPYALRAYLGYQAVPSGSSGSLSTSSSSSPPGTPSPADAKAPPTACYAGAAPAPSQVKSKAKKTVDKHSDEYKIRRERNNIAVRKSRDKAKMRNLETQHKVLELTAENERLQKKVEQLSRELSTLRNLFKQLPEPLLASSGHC

Test [3] in a line: ATG_CMV_CIS: Attagene CIS-FACTORIAL HepG2 Assay for human CMV (Internal Marker) (AID 2282928).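 Further: endpoint acts as a background internal control marker rather than a target.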 The note with it: HepG2 CMV promoter reporter, transcription factor profiling; actives raise or lower the signal. In short, it runs like this:
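HepG2 cells transiently transfected with multiple cis-regulated reporter units; 24 h compound exposure. Reporter mRNA quantified by RT-PCR, 6-FAM primer-extension labeling, HpaI digestion and capillary electrophoresis; bidirectional fitting against DMSO baseline.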

The nature of test [4]: ATG_DR4_LXR_CIS: Attagene CIS-FACTORIAL HepG2 Assay for human Liver X Receptor (LXR), DR4 submotif (AID 2282929). As to conditions: HepG2 Attagene DR4 cis-reporter, mRNA transcription; actives raise or lower the signal. Put shortly:
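After transient transfection with multiplexed cis-promoter reporter units, HepG2 cells received test chemicals for 24 h. Reporter mRNA induction, detected by fluorescence after RT-PCR and capillary electrophoresis, was scored relative to DMSO.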

Test [5] deals with Aryl hydrocarbon receptor (Homo sapiens) (UniProt P35869). The experiment in a line: ATG_Ahr_CIS: Attagene CIS-FACTORIAL HepG2 Assay for human Aryl Hydrocarbon Receptor (Ahr) (AID 2282930). The note with it: HepG2 AhR cis-factorial reporter transcription; actives raise or lower the signal. In short, it runs like this:
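HepG2, transient MRTU (cis) transfection, 24 h exposure. RNA → cDNA → PCR → 6-FAM primer extension → HpaI 2 h 37 C → CE. Fit: bidirectional, DMSO baseline.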

A short description of test [6]: ATG_AP_1_CIS: Attagene CIS-FACTORIAL HepG2 Assay for human Activator Protein 1 (AP-1) (AID 2282931). The note with it: HepG2 Attagene cis-factorial AP-1 reporter mRNA; actives raise or lower the signal. In short, it runs like this: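 After 24 h incubation with test chemical, RNA from transfected HepG2 cells was reverse-transcribed, amplified, fluorescently labelled and digested before capillary electrophoresis. Reporters were driven by cis-regulatory promoters; activity fitted bidirectionally versus DMSO.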

The nature of test [7]: ATG_AP_2_CIS: Attagene CIS-FACTORIAL HepG2 Assay for human Activator Protein 2 (AP-2) (AID 2282932). As to conditions: HepG2 AP-2 cis-reporter, Attagene transcription factor profiling; actives raise or lower the signal. In short, it runs like this:
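HepG2, transient MRTU transfection, cis-regulated reporters; 24 h compound exposure; RNA isolated, RT-PCR, 6-FAM labelling, HpaI digest, CE fluorescence. DMSO = negative control/baseline, bidirectional fit.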

Test [8] is described as follows: ATG_BRE_CIS: Attagene CIS-FACTORIAL HepG2 Assay for human Bone Morphogenetic Protein (BMP) Response Element (BRE) (AID 2282933). The note with it: HepG2 BMP response element reporter, Attagene transcription factor profiling; actives raise or lower the signal. Put shortly: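 A HepG2 multiplex reporter system measured inducible reporter mRNA 24 h post-dosing. Detection: RT-PCR, 6-FAM primer extension, HpaI digestion, capillary electrophoresis. Activity fitted bidirectionally relative to DMSO.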

Test [9] has as its target Retinoic acid receptor alpha (Homo sapiens) (UniProt P10276). The experiment in a line: ATG_DR5_RAR_CIS: Attagene CIS-FACTORIAL HepG2 Assay for human Retinoic Acid Receptor Alpha (RARE), DR5 submotif (AID 2282934).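 On AC50: reporter responds to endogenous RAR alpha beta and gamma in HepG2 not RARA alone.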 The note with it: HepG2 Attagene cis-factorial RARE DR5 reporter, mRNA; actives raise or lower the signal. Put shortly:
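HepG2, transient cis-reporter transfection, 24 h exposure. mRNA readout: RT-PCR, FAM label, HpaI cut, capillary electrophoresis. DMSO baseline, gain/loss fitting.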

For test [10], the target named is Transcription factor E2F1 (Homo sapiens) (UniProt Q01094). Briefly: ATG_E2F_CIS: Attagene CIS-FACTORIAL HepG2 Assay for human E2F Transcription Factor 1 (AID 2282935). The note with it: HepG2 Attagene cis-reporter, E2F reporter RNA transcripts; actives raise or lower the signal. Put shortly:
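Cis-element reporter mRNA induction in transiently transfected HepG2, 24 h exposure. Activity fitted in both directions relative to DMSO negative control.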

A short description of test [11]: ATG_E_Box_CIS: Attagene CIS-FACTORIAL HepG2 Assay for human Enhancer Box (E-box) (AID 2282936). As to conditions: HepG2 E-box cis-reporter transcription, actives raise or lower the signal. Put shortly:
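Cells: HepG2 (human liver), transient MRTU transfection. Exposure 24 h. RNA → oligo(dT) RT → PCR → 6-FAM label → HpaI → CE. Activity fitted both directions relative to DMSO.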

A short description of test [12]: ATG_M_61_CIS: Attagene CIS-FACTORIAL HepG2 Assay for M61 Transcription Factor (Internal Marker) (AID 2282937). The note with it: HepG2 Attagene CIS-FACTORIAL M61 internal marker reporter; actives raise or lower the signal. Put shortly: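 Using transiently transfected HepG2 liver cells, reporter transcript levels were assessed 24 h post-dosing by RT-PCR and capillary electrophoresis. Changes in either direction were fitted relative to DMSO controls.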

The nature of test [13]: ATG_EGR_CIS: Attagene CIS-FACTORIAL HepG2 Assay for human Early Growth Response 1 (EGR1) (AID 2282938). The note with it: HepG2 Attagene CIS-FACTORIAL EGR reporter mRNA; actives raise or lower the signal. In short, it runs like this: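 Fluorescent capillary-electrophoresis signal of reporter cDNA fragments serves as read-out. HepG2 cells bear transiently transfected cis-promoter reporter units and are exposed 24 h; gain- or loss-of-signal is fitted against DMSO.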

A short description of test [14]: ATG_M_19_CIS: Attagene CIS-FACTORIAL HepG2 Assay for M19 Transcription Factor (Internal Marker) (AID 2282939). The note with it: HepG2 Attagene CIS-FACTORIAL M19 internal marker reporter; actives raise or lower the signal. Put shortly:
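Chemical-treated HepG2 (24 h) with MRTU constructs; reporter transcripts detected by fluorescent RT-PCR fragment analysis on capillary electrophoresis. Internal background marker, DMSO as baseline.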

Test [15] in a line: ATG_ERE_CIS: Attagene CIS-FACTORIAL HepG2 Assay for Estrogen Response Element (ERE) (AID 2282940). As to conditions: HepG2 ERE cis-reporter, Attagene RNA transcript; actives raise or lower the signal. In short, it runs like this:
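Human liver cells (HepG2) bearing transiently transfected, promoter-regulated reporter units were exposed 24 h. Reporter mRNA induction was detected by capillary electrophoresis of labelled RT-PCR products and fitted bidirectionally to DMSO.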

The nature of test [16]: ATG_Ets_CIS: Attagene CIS-FACTORIAL HepG2 Assay for human Erythroblast Transformation Specific (ETS) (AID 2282941). As to conditions: HepG2 ETS cis-reporter transcription, actives raise or lower the signal. Put shortly:
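HepG2 cells transiently transfected with cis-promoter reporter transcription units were dosed for 24 h; reporter mRNA was measured by RT-PCR, 6-FAM primer extension, HpaI digestion and capillary electrophoresis, with bidirectional fitting against DMSO baseline.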

Test [17] deals with Hepatocyte nuclear factor 3-beta (Homo sapiens) (UniProt Q9Y261). The experiment in a line: ATG_FoxA2_CIS: Attagene CIS-FACTORIAL HepG2 Assay for human Forkhead box A2 (FOXA2) (AID 2282942). The note with it: HepG2 cis-reporter transcription factor activity, 24 h; actives raise or lower the signal. In short, it runs like this:
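Fluorescence signal of reporter cDNA fragments, separated by capillary electrophoresis, reflects endogenous transcription factor activity in transfected HepG2 after 24 h. Both increases and decreases fitted against DMSO.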

Test [18] in a line: ATG_GATA_CIS: Attagene CIS-FACTORIAL HepG2 Assay for human GATA Binding Protein (AID 2282944). As to conditions: HepG2 GATA cis-element reporter, Attagene multiplex mRNA; actives raise or lower the signal. In short, it runs like this: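 Transfected cis-reporter HepG2 cells were treated with chemicals for 24 hours. Total RNA was then converted to cDNA, amplified with reporter-specific primers and analysed by fluorescent capillary electrophoresis, using DMSO-treated wells as baseline.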

Test [19] in a line: ATG_GLI_CIS: Attagene CIS-FACTORIAL HepG2 Assay for human Zinc Finger Protein GLI1 (AID 2282945). As to conditions: HepG2, Attagene cis-factorial reporter mRNA, GLI element; actives raise or lower the signal. In short, it runs like this: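 Bidirectional curve fits relative to DMSO, using reporter mRNA levels from RT-PCR plus capillary electrophoresis. Cells were HepG2 transiently carrying cis-regulated reporter constructs, harvested 24 h after dosing.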

Test [20] is described as follows: ATG_FoxO_CIS: Attagene CIS-FACTORIAL HepG2 Assay for human Forkhead box O (FoxO) (AID 2282943). The note with it: HepG2 Attagene cis-reporter, FoxO element, mRNA; actives raise or lower the signal. In short, it runs like this:
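Human hepatoma HepG2 cells carry transiently introduced reporter transcription units controlled by cis promoter elements. Chemical treatment lasted 24 h, and mRNA signal was compared with DMSO.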

Where “and” joins values, the source holds several entries; their conditions need not be identical. Equal entries are not always repeated. Some structures have more than one record in an assay (separate samples or runs), and their calls can disagree. Calls of active or inactive are those of the source. How the source made its calls: active means hit-call score of the fitted dose curve at least 0.9, where 1 is the maximum; inactive means score below 0.9.

Chain of Retinoic acid receptor alpha (Homo sapiens) (P10276 whole entry, looked up): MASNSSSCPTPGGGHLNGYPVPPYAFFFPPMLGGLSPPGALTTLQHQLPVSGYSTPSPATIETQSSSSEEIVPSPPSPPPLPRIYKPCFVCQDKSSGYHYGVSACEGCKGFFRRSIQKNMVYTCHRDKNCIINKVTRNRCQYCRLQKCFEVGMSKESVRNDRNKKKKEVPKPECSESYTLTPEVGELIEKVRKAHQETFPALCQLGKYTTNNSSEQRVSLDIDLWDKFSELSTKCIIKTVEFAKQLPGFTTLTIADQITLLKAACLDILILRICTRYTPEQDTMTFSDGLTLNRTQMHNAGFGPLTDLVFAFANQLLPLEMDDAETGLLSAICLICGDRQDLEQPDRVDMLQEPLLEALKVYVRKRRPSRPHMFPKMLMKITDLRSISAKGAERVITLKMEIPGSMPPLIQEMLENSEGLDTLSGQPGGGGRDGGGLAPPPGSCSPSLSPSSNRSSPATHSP
Chain of Aryl hydrocarbon receptor (Homo sapiens) (P35869 whole entry, looked up): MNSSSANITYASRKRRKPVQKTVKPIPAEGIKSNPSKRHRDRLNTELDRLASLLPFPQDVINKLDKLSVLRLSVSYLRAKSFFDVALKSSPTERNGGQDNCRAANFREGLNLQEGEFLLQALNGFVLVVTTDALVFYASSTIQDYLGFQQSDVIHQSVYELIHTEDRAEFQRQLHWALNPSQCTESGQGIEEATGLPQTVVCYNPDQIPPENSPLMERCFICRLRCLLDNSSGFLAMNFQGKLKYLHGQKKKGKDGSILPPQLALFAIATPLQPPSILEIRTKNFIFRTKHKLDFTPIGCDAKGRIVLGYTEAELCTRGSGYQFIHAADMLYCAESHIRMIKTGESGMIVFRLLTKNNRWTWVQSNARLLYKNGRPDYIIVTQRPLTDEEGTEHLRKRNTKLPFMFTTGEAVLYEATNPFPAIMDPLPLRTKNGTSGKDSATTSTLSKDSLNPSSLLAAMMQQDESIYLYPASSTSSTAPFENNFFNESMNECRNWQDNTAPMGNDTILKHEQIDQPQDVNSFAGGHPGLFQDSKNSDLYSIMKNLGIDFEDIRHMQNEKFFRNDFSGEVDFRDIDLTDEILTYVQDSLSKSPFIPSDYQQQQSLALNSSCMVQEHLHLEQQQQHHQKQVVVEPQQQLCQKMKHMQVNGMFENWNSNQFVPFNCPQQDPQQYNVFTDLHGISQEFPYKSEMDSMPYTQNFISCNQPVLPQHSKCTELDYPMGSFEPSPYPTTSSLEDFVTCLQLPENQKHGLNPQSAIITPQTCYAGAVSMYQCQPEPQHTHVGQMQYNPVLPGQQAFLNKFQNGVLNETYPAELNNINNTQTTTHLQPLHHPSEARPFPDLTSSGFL
Chain of Hepatocyte nuclear factor 3-beta (Homo sapiens) (Q9Y261 whole entry, looked up, the tested form may be a part): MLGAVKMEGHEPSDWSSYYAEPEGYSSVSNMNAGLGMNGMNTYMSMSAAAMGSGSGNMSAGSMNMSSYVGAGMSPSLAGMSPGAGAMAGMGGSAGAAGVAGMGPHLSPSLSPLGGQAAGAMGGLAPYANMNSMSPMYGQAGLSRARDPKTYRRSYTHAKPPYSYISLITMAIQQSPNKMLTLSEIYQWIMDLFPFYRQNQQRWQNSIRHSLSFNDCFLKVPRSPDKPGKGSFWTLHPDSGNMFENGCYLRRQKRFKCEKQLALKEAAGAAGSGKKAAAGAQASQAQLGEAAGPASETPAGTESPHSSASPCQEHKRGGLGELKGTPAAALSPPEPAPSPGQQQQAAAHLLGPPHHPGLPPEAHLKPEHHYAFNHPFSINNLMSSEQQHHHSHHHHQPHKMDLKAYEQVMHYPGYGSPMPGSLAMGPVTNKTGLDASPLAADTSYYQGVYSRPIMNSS
Chain of Transcription factor E2F1 (Homo sapiens) (Q01094 whole entry, looked up): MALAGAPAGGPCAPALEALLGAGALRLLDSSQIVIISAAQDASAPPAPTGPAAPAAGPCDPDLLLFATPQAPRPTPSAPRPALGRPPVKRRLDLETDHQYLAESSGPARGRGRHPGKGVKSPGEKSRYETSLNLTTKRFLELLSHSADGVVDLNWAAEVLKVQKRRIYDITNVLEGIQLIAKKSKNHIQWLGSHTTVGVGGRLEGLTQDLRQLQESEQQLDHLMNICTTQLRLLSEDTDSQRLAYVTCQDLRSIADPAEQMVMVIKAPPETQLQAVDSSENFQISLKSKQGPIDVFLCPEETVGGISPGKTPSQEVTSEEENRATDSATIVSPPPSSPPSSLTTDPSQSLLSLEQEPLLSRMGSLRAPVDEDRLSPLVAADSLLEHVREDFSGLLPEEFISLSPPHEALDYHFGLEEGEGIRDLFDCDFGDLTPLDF

The term AC50 denotes the midpoint of the concentration-response curve, whichever way the signal moves. Take `CCCCCc1ccc(N)cc1`: the call in test [1], in test [2], in test [3], in test [4], in test [5] and in [6] was inactive. For the same compound, the compound was classed as inactive in [7], in test [8], in test [9], in [10], in [11] and in test [12]. The result in test [13], in [14], in test [16], in test [17], in test [18] and in test [19] was inactive. The AC50 in test [5] is 65.5 µM (active); in test [6], 25.9 µM (active); in test [11], 5.55 µM (active) and 4.89 µM (active); in [15], 15.1 µM (active) [middle of 4 runs].
Turning to `O=C1CCC(C2CCCCC2)CC1`, the compound was called inactive in test [1], in [2], in [3], in test [4], in test [5] and in test [7]. In addition, the outcome in [8], in test [9], in test [10], in [12], in [13] and in [14] was inactive. In addition, the call in test [16], in test [17], in test [20], in test [18] and in test [19] was inactive. The AC50 in test [3] was 100 µM (active) and 39.3 µM (active); in test [4], 164 µM (active) and 171 µM (active) and 160 µM (active); in test [6] it was 133 µM (active) [middle of 4 runs]; in [7], 163 µM (active); in test [8], 147 µM (active) and 156 µM (active); in test [13] it was 130 µM (active). Besides, the AC50 is 131 µM (active) in test [16] and 187 µM (active) in [18].
Regarding `CC1(C)NC(=O)N(c2ccc([N+](=O)[O-])c(C(F)(F)F)c2)C1=O`, the AC50 in [1] is 0.00911 µM (active); in test [6], 39.2 µM (active); in test [9], 0.083 µM (active). In addition, the compound was classed as inactive in test [1], in test [2], in test [3], in test [4], in [5] and in test [6]. Besides, the compound was classed as inactive in test [7], in test [8], in test [9], in [10], in test [12] and in test [13]. The result in [14], in test [16], in test [17], in test [20], in [18] and in test [19] was inactive.
Regarding `CC[C@H](NC(=O)c1cc(F)ccc1NS(=O)(=O)c1cccc2cccnc12)c1ccccc1`, the call in test [1], in [2], in [3], in test [4], in [5] and in test [6] was inactive. Besides, the compound was called inactive in test [7], in test [8], in test [9], in [10], in [11] and in [12]. Also, the outcome in test [13], in [14], in test [15], in test [16], in test [17] and in test [20] was inactive. The compound was classed as inactive in test [18] and in test [19].
Take `CC(O)CC(C)(C)O` (centres undefined): the outcome in test [1], in test [2], in test [3], in [4], in [5] and in test [6] was inactive. Further, the compound was called inactive in test [7], in test [8], in test [9], in [10], in [11] and in [12]. The call in [13], in [14], in [16], in test [17], in test [20] and in [18] was inactive. Moreover, the result in test [19] was inactive. In addition, the AC50 in test [7] was 0.0125 µM (active); in test [20] it was 0.0124 µM (active).
